Experimental findings from PubChem BioAssay AID488969 (Vanderbilt High Throughput Screening Facility, 2010) are described below.

Each structure is given as a SMILES string. The full ranking holds about 110,000 compounds; the median of “z-score” is about -0.1, and the highest 2% start at about 2. Many of the other results were omitted from the sample, so the highest values are more common in it than they were. The source made the active and inactive calls.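 How the source made its calls: active means z-score in the third read window above 3 or below -3; inactive means the rest.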

For the test, the target named is Metabotropic glutamate receptor 8 (Rattus norvegicus) (UniProt P70579). The experiment in a line: rat mGluR8 modulators via GIRK flux, primary screen, cell-based, thallium flux, HTS (AID 488969). As to conditions: HEK293 rat mGluR8, GIRK (G protein-gated inwardly rectifying potassium channel) thallium flux, FluoZin2; at 10 µM; stronger effect = higher value; submaximal glutamate (EC20) added with thallium.
Metabotropic glutamate receptor 8 (Rattus norvegicus), sequence (P70579 whole entry, looked up): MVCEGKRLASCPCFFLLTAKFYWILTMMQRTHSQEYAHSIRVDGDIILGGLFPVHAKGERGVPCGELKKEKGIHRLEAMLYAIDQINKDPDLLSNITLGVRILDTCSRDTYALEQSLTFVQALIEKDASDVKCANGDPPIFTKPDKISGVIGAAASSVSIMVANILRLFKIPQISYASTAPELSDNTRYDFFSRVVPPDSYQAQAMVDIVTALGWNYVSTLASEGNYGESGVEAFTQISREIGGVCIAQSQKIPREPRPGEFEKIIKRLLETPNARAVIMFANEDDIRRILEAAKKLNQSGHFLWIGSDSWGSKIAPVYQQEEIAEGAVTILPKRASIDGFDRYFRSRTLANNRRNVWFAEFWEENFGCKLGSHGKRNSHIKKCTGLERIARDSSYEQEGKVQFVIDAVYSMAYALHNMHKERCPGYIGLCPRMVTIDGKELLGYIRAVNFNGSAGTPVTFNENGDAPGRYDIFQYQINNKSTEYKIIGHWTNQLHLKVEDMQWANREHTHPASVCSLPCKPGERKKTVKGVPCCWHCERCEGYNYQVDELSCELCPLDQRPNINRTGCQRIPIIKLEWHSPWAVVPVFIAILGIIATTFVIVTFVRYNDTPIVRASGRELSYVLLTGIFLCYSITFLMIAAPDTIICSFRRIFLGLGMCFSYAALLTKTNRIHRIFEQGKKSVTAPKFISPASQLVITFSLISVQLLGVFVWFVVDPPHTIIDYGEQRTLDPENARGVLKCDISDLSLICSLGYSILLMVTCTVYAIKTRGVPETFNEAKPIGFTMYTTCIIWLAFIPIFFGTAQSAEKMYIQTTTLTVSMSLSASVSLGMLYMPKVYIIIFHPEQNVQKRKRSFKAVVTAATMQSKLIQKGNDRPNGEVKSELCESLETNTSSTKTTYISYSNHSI
In turn, `CC1=CC(=Nc2c(C)n(C)n(-c3ccccc3)c2=O)C=C(C)C1=O` yielded a z-score of 0.433.
`O=C(O)CCSc1nc2ccccc2n1CCOc1ccccc1` returned a z-score of 0.105.
`CC(=C/c1ccc(C(C)C)cc1)/C=N/NC(=O)c1ccncc1` came in with a z-score of 2.21.
For the compound `CC(=O)Nc1cccc(Oc2cc(C#N)c(C#N)cc2N2CCCCCC2)c1`, the z-score came to 2.07.
Compound `Oc1ccc(Br)cc1/C=N/n1cnc2ccccc21` had a z-score of 2.45.
In the case of `COc1cc(C=O)c(Br)cc1OCc1ccc(C)cc1`, the z-score is -0.101.
Turning to `Cc1cc(Nc2ccc3c(c2)OCCO3)c2ccccc2n1`, the z-score was 0.143.
Then `CC1=CCC(C(=O)O)C(C(=O)Nc2nc3ccc(S(C)(=O)=O)cc3s2)C1` (stereo not drawn), with 0.387; and `COc1cc(C(=O)Nc2ccc(Oc3ncnc4sc(-c5ccccc5)cc34)cc2)cc(OC)c1OC`, with 0.344.
The compound `CC(Sc1ccc(Cl)cc1)C(=O)Nc1ccc(S(=O)(=O)N2CCOCC2)cc1` (stereo not drawn) returned a z-score of 0.967.
Then `O=C1C(=Cc2cccn2-c2ccc(O)cc2)C(=O)c2ccccc21`, with -0.204; and `O=C1c2ccccc2-c2cccc(NS(=O)(=O)c3ccc(C(F)(F)F)cc3)c21`, with 2.66; and `CCOC(=O)c1c(NS(=O)(=O)c2ccc(Br)cc2)sc2c1CCC2`, with 16.1 (active).
For the compound `O=C(O)/C=C/c1cn(-c2ncc(C(F)(F)F)cc2Cl)c2ccccc12`, the z-score is -0.0759.
`O=C(NCC1CCCO1)C(c1ccc(F)cc1)N(Cc1ccc(F)cc1)C(=O)Cn1nnc(-c2cccs2)n1` (stereo not drawn): the z-score is 2.46.
Compound `CC(=O)c1ccc(OCC(O)CN2CCCC(C)C2)cc1` (stereo not drawn) displayed a z-score of -0.0491.
Compound `CC(=O)Nc1ccc([N+](=O)[O-])cn1` displayed a z-score of -0.229.
Then `COC(=O)c1ccc(COC(=O)c2ccc(CS(=O)(=O)c3ccc(C)cc3)cc2)cc1`, with -0.331.
`O=C(c1ccc(-n2cnnn2)cc1)N1CCCCC1` yielded a z-score of 0.294.
In the case of `CCC(=O)Nc1ccc(NC(=S)Nc2ccccc2)cc1`, the z-score stood at -0.362.
Then `CCCCN1C(=O)c2ccccc2C1C(=O)NC1CCCC1` (stereo not drawn), with 3.2 (active); and `CO/N=C/NC(=O)c1c(OC)ccnc1Oc1cccc(C(F)(F)F)c1`, with 0.0176.
In turn, `Cc1nn(-c2cccc(Cl)c2)c2c1C(c1cccnc1)C(C#N)=C(N)O2` (stereo not drawn) returned a z-score of 0.0248.
In turn, `COc1cc(/C=N/O)c(Br)cc1OCC(=O)Nc1ccccc1C` displayed a z-score of -0.175.
Turning to `CCCCn1nnnc1NCc1cccs1`, the z-score is -1.89.
In turn, `COc1ccccc1NS(=O)(=O)c1ccc2oc(SC3CCOC3=O)nc2c1` (stereo not drawn) yielded a z-score of -1.2.
`O=C(NNC(=O)c1cc(-c2ccccc2)n(-c2ccccc2)n1)c1cccc([N+](=O)[O-])c1`: the z-score is 6.49 (active).
Compound `CCOC(=O)c1ccc(NS(=O)(=O)c2ccc(SC)cc2)cc1` registered a z-score of -0.12.
Then `CCOC(=O)c1cccc(NC(=O)/C(=C\c2ccccc2)NC(=O)c2ccccc2Cl)c1`, with -0.208; and `COc1cc(/C=C(\C#N)C(=O)Nc2cccnc2)ccc1OC(C)C`, with 2.99.
As for `Cc1ccc(Nc2nc(N)c([N+](=O)[O-])c(NCc3ccco3)n2)cc1C`, the z-score was 0.169.
`Cc1ccc2c(c1)c(=O)c(Br)c(C)n2Cc1ccccc1` gave a z-score of -0.0481.
Then `CCN(CC)CCCN1C(=O)c2oc3ccccc3c(=O)c2C1c1cc(OC)ccc1OC` (stereo not drawn), with 0.517; and `CC(=O)c1c(C)[nH]c(C(=O)COc2ccc(C#N)cc2)c1C`, with -0.0197; and `CCCC(=O)Nc1ccccc1-c1nnn(CC(=O)Nc2ccc(OCC)cc2)n1`, with -0.817.
`c1cc(-c2nnc3n2CCCCC3)ccn1` had a z-score of 0.91.
Then `COC(=O)CSc1ncnc2c1cnn2Cc1ccccc1`, with -0.981; and `COc1ccc(-c2cc(-c3ccccc3)c(C#N)c(SCC(=O)Nc3ncc(C)s3)n2)cc1`, with -0.161; and `C/C(=N\O)C(C)NC(=O)c1ccccc1` (stereo not drawn), with 3.54 (active).
The compound `CCc1ccc2nc(-c3cccc(C)c3)nc(SCC(=O)NCC3CCCO3)c2c1` (stereo not drawn) displayed a z-score of -0.227.
In the case of `COc1ccc(OC)c(NC(=O)C2CC(=O)N(c3ccc(Br)cc3)C2)c1` (stereo not drawn) it was 3.63 (active); in that of `CCn1cc(S(=O)(=O)CC(=O)Nc2cc(C)ccc2C)c2ccccc21`, 2.61; in that of `O=C(O)COCCN1CCN(C(c2ccccc2)c2ccc(Cl)cc2)CC1` (stereo not drawn), 0.16.
In the case of `CCOCC(=O)Nc1c(C(=O)OCC)oc2ccccc12` it was -0.215.
In the case of `Cn1cc(S(=O)(=O)CC(=O)Nc2ccc(Br)cc2)c2ccccc21` it was -0.0267; in that of `CN(C)c1nc(-c2ccccc2)nnc1C(F)(F)F`, -0.148.
The compound `CCOC(=O)c1cc(-c2ccc(C#N)cc2)nc2c1c(C)nn2CCC#N` came in with a z-score of -0.234.
Compound `Cc1cccnc1NC(=O)Nc1cccs1` showed a z-score of -0.232.
For the compound `CCOC(=O)c1nnn(-c2nonc2N)c1COc1cc(C)c(Cl)c(C)c1`, the z-score was -0.174.
Then `CC(C)Oc1cccc(C(=O)NC(=S)Nc2cccc(C(F)(F)F)c2)c1`, with 0.755.
The compound `CCCC(=O)N1CC(=O)Nc2ccc(F)cc2C1c1ccccc1` (stereo not drawn) returned a z-score of -0.534.
The compound `CCOC(=O)c1c(-c2ccccc2)oc2ccc(O)c(CN3CCCC3)c12` yielded a z-score of 1.41.
Then `c1nnnn1C12CC3CC(CC(C3)C1)C2`, with 0.487; and `COC(=O)Nc1ccc(S(=O)(=O)Nc2ccccc2F)cc1`, with 0.00713; and `S=C1NC(c2ccccc2)=NCN1c1ccc(Cl)cc1`, with 3.19 (active).
As to `COc1ccc(N(CC(=O)N2c3ccccc3CC2C)S(=O)(=O)c2c(C)nn(C)c2C)cc1` (stereo not drawn), the z-score was -0.0129.
Regarding `COc1ccc(C(=O)Nc2cc(OC)c(NC(=O)c3ccco3)cc2OC)cc1`, the z-score was -0.196.
In the case of `Cc1ccc(C)c(OCC(=O)N/N=C/c2c(C)nn(-c3ccccc3)c2Cl)c1C` it was -0.185; in that of `CC1CCCCC1NC(=S)Nc1ccc(SC(F)F)cc1` (stereo not drawn), 5.08 (active).
In the case of `O=C(COCC(=O)N/N=C/c1ccccc1F)N/N=C/c1ccccc1F` it was -0.201.
In the case of `COc1ccc(OCCCN2CCCCCC2)cc1` it was 8.02 (active).
As for `O=C(Nc1ccccc1)c1sc(Cl)nc1-c1ccccc1`, the z-score was -0.405.
In the case of `COC(=O)c1nn(Cc2ccccc2)c(=O)c2ccccc12` it was 0.721; in that of `COC(=O)c1ccc(C(=O)NC(=S)Nc2nc3c(s2)CCCC3)cc1`, 9.51 (active).
Then `O=C(NCc1ccco1)c1ccccc1F`, with 0.717; and `Cc1cccc(N2CCN(C(=O)Cn3cnc4c3c(=O)n(C)c(=O)n4C)CC2)c1C`, with -0.973.
On to `COC(=O)C1=C(C)N(CC(C)C)C(=O)/C1=C\c1cccs1`, for which the z-score stood at -0.236.
In turn, `COc1cc(/C=N/NC(=O)C(Cc2c[nH]c3ccccc23)NC(=O)OCc2ccccc2)cc([N+](=O)[O-])c1O` (stereo not drawn) showed a z-score of -0.505.
As to `CC12CCC(C(=O)N(Cc3ccccc3)Cc3ccccc3)(OC1=O)C2(C)C` (stereo not drawn), the z-score was -0.0292.
`COC(=O)c1cc(NC(=O)C23CCC(C)(C(=O)O2)C3(C)C)cc(C(=O)OC)c1` (stereo not drawn) returned a z-score of 0.577.
As for `CC(C)CC(C(=O)Nc1oc(-c2ccccc2)c(-c2ccccc2)c1C#N)N1C(=O)c2ccccc2C1=O` (stereo not drawn), the z-score worked out at -0.151.
Take `Cc1onc(-c2ccccc2)c1C(=O)NCCc1ccc(Cl)cc1`: the z-score was 0.00877.
Regarding `CCCCC(=O)Nc1nn(CCC)c2nc3ccccc3cc12`, the z-score is -1.22.
